# Inconclusive results are not listed. A number with no mark means an inactive call. Calls follow the shape of the dose curve; as a rule, active = well fitted cell-killing curve with a large enough effect in the repeat runs; inconclusive = weak or mixed curves, or effect the other way; inactive = flat fitted curve, though single readings scatter.
# Test: qHTS RealTime-Glo MT Cell Viability Assay in HEK293 cells - 32 hour (AID 1224868); also: top concentration of the series differs between compounds; nearly all actives have a fitted effect of over 50% in size
# Details: RealTime-Glo luminescence; series mostly up to 76.8 µM; activity change, negative = cytotoxic: at the top concentration
# Description: National Center for Advancing Translational Sciences [NCATS]
# NIH Chemical Genomics Center [NCGC]
# U.S. Environmental Protection Agency [EPA]
# National Institutes of Environmental Health Sciences [NIEHS]
# National Toxicology Program [NTP]
# U.S. Food and Drug Administration [FDA]
# Measure of cell viability is critical in the cell-base assay. Analysis of cell viability is necessary for the characterization of cell responses to cytotoxic drugs and environmental stress. A RealTime-Glo MT Cell Viability Assay to monitor cell viability in real time of continues cell culture during 40 hours of compound treatment was used to screen Tox21 10K library compounds in Hek293 cells. The RealTime-Glo MT Cell Viability Assay is a nonlytic, homogeneous, bioluminescent method to measure cell viability in real time using a simple, plate-based method. The assay involves adding NanoLuc luciferase and a cell-permeant prosubstrate to cells in culture. Viable cells reduce the proprietary prosubstrate to generate a substrate for NanoLuc luciferase. This substrate diffuses from cells into the surrounding culture medium, where it is rapidly used by the NanoLuc Enzyme to produce a luminescent signal. The signal correlates with the number of viable cells, making the assay well suited for cytotoxicity studies.
# Tox21 Assay Protocol Summary:
# The mixture of Hek293 cell suspension and reagents were dispensed at 600cells/6 ul/well in 1536-well tissue culture treated black solid bottom plates using a Multidrop dispenser. After the assay plates were incubated at a 37 C/5% CO2 incubator for 5 hours, 23 nL of compounds dissolved in DMSO, positive and negative controls was transferred to the assay plate by a pintool work station. The plates were incubated at 37 C for 40 hours. The luminescence intensity were measured at 0h, 8h, 16h, 24h, 32h and 40h time points using ViewLux plate reader during compound treatment.
# % is scaled to controls: 0 for no effect and ±100 for the full control effect.
row,Structure (SMILES),"activity change, negative = cytotoxic"
1,CC1(C)C(=O)C(C)(C)C1=O,4.64%
2,N#Cc1cc(NC(=O)C(=O)O)c(Cl)c(NC(=O)C(=O)O)c1,-1.61% [at 35.3 µM]
3,COC(=O)c1ccc(C(=O)O)cc1,4.06%
4,CCCCC(CC)CCC(CC(C)C)OS(=O)(=O)O (stereo not given),1.78%
5,CCOC(=O)[C@H](CCc1ccccc1)N[C@H]1CS[C@H](c2cccs2)CN(CC(=O)O)C1=O,-1.22% [at 35.3 µM]
6,O=S(=O)(O)c1cc(I)c(O)c2ncccc12,5.19% [at 35.3 µM]
7,C=CCN(CC=C)CC=C,14.9%
8,CN1CCN(C(=O)C2CCCCC2)CC1,0.674% [at 35.3 µM]
9,COC(=O)N/N=C/c1c[n+]([O-])c2ccccc2[n+]1[O-],6.01% [at 35.3 µM]
10,Cc1ccc(NC(N)=O)cc1,9.37%
11,CCC(=O)OCCOc1ccccc1,4.34%
12,C=CCn1cc[n+](C)c1,-7.45%
13,CC(=O)c1ccc(O)c(C(N)=O)c1,3.58% [at 35.3 µM]
14,O=S(=O)(O)c1ccc(Cl)cc1,2.63%
15,CCOCCOCCOC(C)=O,9.31%
16,CCCCCCCCCCCCCCCCN(C)C,5.99% [at 6.97 µM]
17,C=CC(=O)OCC[N+](C)(C)C,15%
18,CC(=O)SCC(CC(=O)c1ccc(C)cc1)C(=O)O (stereo not given),1.12% [at 35.3 µM]
19,BrCCOc1ccccc1,-6.08%
20,C/C=C(\C)C=O,8.86%

row,Structure (SMILES),"activity change, negative = cytotoxic"
1,CNCCc1ccccn1,0.774% [at 35.3 µM]
2,NNC(=O)CCCCC(=O)NN,0.521%
3,CC(O)C(CO)C(C)O (stereo not given),-0.973%
4,Cc1ccc(O)c(C(=O)c2ccccc2)c1,-9.31%
5,CN(C)c1ccncc1,-14.6%
6,C[n+]1ccccc1/C=N/O,2.48% [at 35.3 µM]
7,O=C1CC2(CCCC2)CC(=O)N1CCNCC1COc2ccccc2O1 (stereo not given),-3.86% [at 35.3 µM]
8,O=P(O)(O)C(O)(Cc1cccnc1)P(=O)(O)O,-1.95% [at 35.3 µM]
9,CCC(C)c1nccnc1OC (stereo not given),4.07%
10,CCc1ccc(CC)cc1,7.8%
11,O=Cc1ccccc1S(=O)(=O)O,5.27%
12,CC(C)(C)C(=O)CCc1ccc(Cl)cc1,8.64%
13,CCCCCCCCCCCBr,-0.939% [at 35.3 µM]
14,CCc1ncc(C)[nH]1,0.277%
15,N#Cc1ccccc1C#N,10%
16,CCC(C)SSC(C)CC (stereo not given),11.1%
17,CCCC(=O)OC,-3.64%
18,CC(C)C(=O)Nc1cccc(C2CN3CCSC3=N2)c1 (stereo not given),-1.02% [at 35.3 µM]
19,CCN1CCN(C(=O)N[C@@H](C(=O)N[C@@H]2C(=O)N3[C@@H]2SC(C)(C)[C@H]3C(=O)O)c2ccccc2)C(=O)C1=O,-0.889% [at 35.3 µM]
20,CC(C)(C)OC=O,12%

# Reference: PubChem BioAssay (Tox21)
